Laboratory results taken from PubChem BioAssay (NCI).
About 79,000 compounds went through this panel and 15% of them were active in at least one assay; those are over-represented in the sample as a whole. No stated cut-off is given here; in the data, active means growth inhibition above about 70%; inactive means the rest.

Experiments:
[1] = NCI Yeast Anticancer Drug Screen. Data for the rad50 strain (AID 155);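 further: 0% = growth of vehicle-only cultures of the same strain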; settings: S. cerevisiae rad50 strain growth inhibition; at 50.0 µM; hits give high values
How it was run: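 Compounds were tested on a yeast strain with an engineered DNA damage repair alteration; the reported value is growth inhibition normalised to vehicle treatment.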

[2] = NCI Yeast Anticancer Drug Screen. Data for the mec2-1 strain (AID 157); settings: S. cerevisiae mec2-1 strain, at 50.0 µM, hits give high values
How it was run: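 Mutant yeast (mec2-1) grown with compound; growth inhibition relative to vehicle control reported.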

[3] = NCI Yeast Anticancer Drug Screen. Data for the sgs1 mgt1 strain (AID 161);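 further: 0% = growth of cultures given vehicle only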; settings: S. cerevisiae sgs1 mgt1 strain, at 50.0 µM, hits give high values
How it was run: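 Growth of a repair-deficient yeast mutant was monitored after compound treatment and expressed as inhibition relative to vehicle-treated cultures.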

[4] = NCI Yeast Anticancer Drug Screen. Data for the cln2 rad14 strain (AID 165);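 further: 0% = growth equal to vehicle treated cultures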; settings: S. cerevisiae cln2 rad14 strain, at 50.0 µM, hits give high values
How it was run: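 Readout is yeast growth inhibition versus vehicle-treated controls, using a strain with cln2 and rad14 alterations exposed to compound.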

[5] = NCI Yeast Anticancer Drug Screen. Data for the bub3 strain (AID 167); settings: S. cerevisiae bub3 mutant strain, at 50.0 µM, hits give high values
How it was run: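 Growth of a checkpoint-deficient yeast mutant is measured after compound exposure. Values represent inhibition relative to vehicle.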

[6] = NCI Yeast Anticancer Drug Screen. Data for the mlh1 rad18 strain (AID 175); settings: S. cerevisiae mlh1 rad18 strain growth inhibition; at 50.0 µM; hits give high values
How it was run: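 Genetically defined yeast (DNA repair-deficient) exposed to compounds; growth inhibition determined relative to vehicle.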

Measured: growth inhibition

O=C1NCCN1CCCl
inactive: [1] 0.7% | [2] -1.25% | [3] -5.15% | [4] 1.5% | [5] 1.65% | [6] 6.25%

COC(=O)C1CCC(C(=O)OC)CC1 (centres undefined)
inactive: [1] -4.3% | [2] -22.6% | [3] -2.3% | [4] -1.15% | [5] -9% | [6] -11.1%

CC(=O)OC1C[C@@](C)(O)[C@@]23O[C@@H]2[C@@H]2O[C@]2(C)C3C2OC(=O)C(C)[C@H]12 (some centres undefined)
inactive: [1] -0.25% | [2] -20.9% | [3] -6.85% | [4] 7.55% | [5] -6.3% | [6] -9.6%

COc1ccc2c(c1)OC[C@@H]1c3cc(O)c(OCc4ccccc4)cc3O[C@]21C
inactive: [1] 9.9% | [2] 40.8% | [3] 10.3% | [4] 53.5% | [5] 21.7% | [6] -26%

C/C(=N/NC(N)=O)c1cn[nH]c1C
inactive: [1] -27.6% | [2] -14.8% | [3] 3.7% | [4] -66% | [5] 11.9% | [6] 11.8%

Cc1c(Cl)ccc2nc3ccccc3nc12
inactive: [1] 32.4% | [2] 18.8% | [3] 12.7% | [4] -4.85% | [5] 61.6% | [6] 34.5%

CC1CCCCc2nc3c(c(=O)n21)CCCC3 (centres undefined)
inactive: [1] 9.3% | [2] -11.8% | [3] 34% | [4] 0.25% | [5] 25.6% | [6] 41%

CC(C)(C)OC(=O)NC(Cc1ccccc1)C(=O)N[C@H]1c2ccsc2/C(=N/O)[C@H]1O (some centres undefined)
inactive: [1] -9.2% | [2] -6.95% | [3] 3.8% | [4] 9.15% | [5] -4.85% | [6] 29.9%

CC1CNC(=O)NC1=O.O.O.[NH2-].[NH2-].[Pt+4] (centres undefined)
inactive: [1] 7.55% | [2] 11.2% | [3] -0.75% | [4] -51% | [5] -5.95% | [6] -5.85%

C=C1C(=O)OC2(C)CCC1CC1OC1(C)CC/C=C(\C)CCC2OC(C)=O (centres undefined)
inactive: [1] -3.95% | [2] -6.55% | [3] 17.4% | [4] 8.25% | [5] -3% | [6] 7.85%

Nc1nc2c(C(=O)N3CCCC3)nnn2c2cccc(Cl)c12
inactive: [1] -4.45% | [2] -11.7% | [3] 17% | [4] 18.3% | [5] 9.9% | [6] 0.05%

COc1ccc(-c2cc(-c3ccco3)c(C#N)c(=S)n2C2OC(COC(C)=O)C(OC(C)=O)C(OC(C)=O)C2OC(C)=O)cc1 (centres undefined)
inactive: [1] 19.6% | [2] -4.25% | [3] 12.7% | [4] -2.75% | [5] 4.25% | [6] 34.2%

Clc1ccc2c(c1)C(Nc1cc3c4ccccc4ccc3c3ccccc13)c1cc(Cl)cc(Cl)c1-2 (centres undefined)
inactive: [1] 51.2% | [2] -1.25% | [3] 22.6% | [4] 21.1% | [5] 9.3% | [6] 12.2%

CC(CCC(=O)O)[C@H]1CCC2[C@@H]3C(=O)C[C@@H]4CC(O)CC[C@]4(C)C3CC[C@@]21C (some centres undefined)
inactive: [1] 38.8% | [2] 18.1% | [3] 41.5% | [4] 35.8% | [5] 19.9% | [6] 23.1%

Cc1ccc(Cl)cc1NC(=O)Oc1ccc(C(C)(C)C)cc1Br
inactive: [1] 54.3% | [2] 57.1% | [3] 11.7% | [4] 1.5% | [5] 19.9% | [6] 60.2%

C/C(CC1CC=CCC1)=N\NC(N)=O (centres undefined)
inactive: [1] -16.1% | [2] -4.7% | [3] -2.6% | [4] -20.5% | [5] -3.8% | [6] 30.8%

CCc1cc(O)cc(C)c1Cl
inactive: [1] 55.1% | [2] 29.6% | [3] 46.1% | [4] 46.4% | [5] 44.3% | [6] 26.1%

CC(C)CCCC(C)C1CCC2(C)C3=C(CCC12C)C1(C)Cc2cnn(-c4ccccc4)c2C(C)(C)C1CC3 (centres undefined)
inactive: [1] -6.4% | [2] -6.05% | [3] -6.65% | [4] -12.8% | [5] -2.85% | [6] -17.4%

COc1ccccc1NC(=O)Oc1ccc(C#N)cc1
inactive: [1] 7.2% | [2] -14.5% | [3] 15% | [4] -1.8% | [5] 9.75% | [6] 0.4%
